# According to the supplement of paper PMC12282887:
# ± gives the standard deviation of the averaged measurements.
# How the values were obtained:
# Assay in all cases: promoter activity interaction Z-score (Lux/OD deviation from empty-vector control); higher = stronger promoter induction by the compound
# [1] = tested on: E. coli BW25113 acrABp lux reporter
# In short: (§1)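 Reporter strains of E. coli BW25113 grew at 37°C in 40 µl LB Lennox in 384-well plates. Readings of OD600 and luminescence were taken every 30 min over 12 h, integrated over 0–8 h (wild type) or 1–9 h (deletion strains), and wells below 10% of the median growth value were excluded. Scores are Z-transformed residuals of growth-normalised luminescence from a fit against a control.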
# [2] = tested on: E. coli BW25113 micFp lux reporter
# In short: as §1
# [3] = tested on: E. coli BW25113 ompFp lux reporter
# In short: as §1
# [4] = tested on: E. coli BW25113 robp lux reporter
# In short: as §1
# [5] = tested on: E. coli BW25113 soxSp lux reporter
# In short: as §1
# [6] = tested on: E. coli BW25113 tolCp lux reporter
# In short: as §1
# [7] = 22.7 µg/ml, genetic background: wild type
# [8] = 22.7 µg/ml, genetic background: ΔmarA
# [9] = 22.7 µg/ml, genetic background: Δrob
# [10] = 22.7 µg/ml, genetic background: ΔsoxS
# [11] = 45.3 µg/ml, genetic background: wild type
# [12] = 45.3 µg/ml, genetic background: ΔmarA
# [13] = 45.3 µg/ml, genetic background: Δrob
# [14] = 45.3 µg/ml, genetic background: ΔsoxS
# [15] = 90.6 µg/ml, genetic background: wild type
# [16] = 90.6 µg/ml, genetic background: ΔmarA
# [17] = 90.6 µg/ml, genetic background: Δrob
# [18] = 90.6 µg/ml, genetic background: ΔsoxS
# [19] = 181.2 µg/ml, genetic background: wild type
# [20] = 181.2 µg/ml, genetic background: ΔmarA
# [21] = 181.2 µg/ml, genetic background: Δrob
# [22] = 181.2 µg/ml, genetic background: ΔsoxS
compound,measurement,setting,value
C[C@]12CCC(=O)C=C1CC[C@@H]1[C@@H]2[C@@H](O)C[C@@]2(C)[C@H]1CC[C@]2(O)C(=O)CO [Hydrocortisone],promoter activity interaction Z-score,[1]; [7],0.0762 ± 0.23
same,promoter activity interaction Z-score,[1]; [8],1.29 ± 0.12
same,promoter activity interaction Z-score,[1]; [9],0.155 ± 0.043
same,promoter activity interaction Z-score,[1]; [10],-0.247 ± 0.36
same,promoter activity interaction Z-score,[1]; [11],-0.118 ± 0.13
same,promoter activity interaction Z-score,[1]; [12],-0.299 ± 0.39
same,promoter activity interaction Z-score,[1]; [13],-0.0995 ± 0.075
same,promoter activity interaction Z-score,[1]; [14],-0.18 ± 0.021
same,promoter activity interaction Z-score,[1]; [15],-0.0327 ± 0.25
same,promoter activity interaction Z-score,[1]; [16],0.944 ± 0.81
same,promoter activity interaction Z-score,[1]; [17],-0.203 ± 0.1
same,promoter activity interaction Z-score,[1]; [18],-0.563 ± 0.76
same,promoter activity interaction Z-score,[1]; [19],-0.103 ± 0.25
same,promoter activity interaction Z-score,[1]; [20],0.322 ± 0.17
same,promoter activity interaction Z-score,[1]; [21],-0.0446 ± 0.063
same,promoter activity interaction Z-score,[1]; [22],-0.63 ± 0.4
same,promoter activity interaction Z-score,[2]; [7],-0.121 ± 0.17
same,promoter activity interaction Z-score,[2]; [8],-0.0598 ± 0.096
same,promoter activity interaction Z-score,[2]; [9],0.0274 ± 0.19
same,promoter activity interaction Z-score,[2]; [10],-0.338 ± 0.18
same,promoter activity interaction Z-score,[2]; [11],-0.199 ± 0.022
same,promoter activity interaction Z-score,[2]; [12],-0.00993 ± 0.17
same,promoter activity interaction Z-score,[2]; [13],-0.112 ± 0.071
same,promoter activity interaction Z-score,[2]; [14],-0.292 ± 0.17
same,promoter activity interaction Z-score,[2]; [15],-0.0486 ± 0.33
same,promoter activity interaction Z-score,[2]; [16],0.0152 ± 0.072
same,promoter activity interaction Z-score,[2]; [17],-0.0859 ± 0.072
same,promoter activity interaction Z-score,[2]; [18],-0.443 ± 0.012
same,promoter activity interaction Z-score,[2]; [19],-0.162 ± 0.41
same,promoter activity interaction Z-score,[2]; [20],0.0829 ± 0.11
same,promoter activity interaction Z-score,[2]; [21],0.0154 ± 0.043
same,promoter activity interaction Z-score,[2]; [22],-0.487 ± 0.11
same,promoter activity interaction Z-score,[3]; [7],-0.318 ± 0.33
same,promoter activity interaction Z-score,[3]; [8],-1.05 ± 0.19
same,promoter activity interaction Z-score,[3]; [9],-0.188 ± 0.34
same,promoter activity interaction Z-score,[3]; [10],-0.146 ± 0.36
same,promoter activity interaction Z-score,[3]; [11],-0.51 ± 0.41
same,promoter activity interaction Z-score,[3]; [12],-0.8954 ± 0.0059
same,promoter activity interaction Z-score,[3]; [13],-0.15 ± 0.053
same,promoter activity interaction Z-score,[3]; [14],-0.152 ± 0.059
same,promoter activity interaction Z-score,[3]; [15],-0.587 ± 0.064
same,promoter activity interaction Z-score,[3]; [16],-0.994 ± 0.16
same,promoter activity interaction Z-score,[3]; [17],-0.657 ± 0.24
same,promoter activity interaction Z-score,[3]; [18],-1.03 ± 0.14
same,promoter activity interaction Z-score,[3]; [19],-0.507 ± 0.061
same,promoter activity interaction Z-score,[3]; [20],-0.698 ± 0.09
same,promoter activity interaction Z-score,[3]; [21],-0.507 ± 0.34
same,promoter activity interaction Z-score,[3]; [22],-0.928 ± 0.4
same,promoter activity interaction Z-score,[4]; [7],0.0773 ± 1.2
same,promoter activity interaction Z-score,[4]; [8],0.0463 ± 0.066
same,promoter activity interaction Z-score,[4]; [9],0.694 ± 1.1
same,promoter activity interaction Z-score,[4]; [10],-0.236 ± 0.064
same,promoter activity interaction Z-score,[4]; [11],-0.333 ± 0.93
same,promoter activity interaction Z-score,[4]; [12],0.247 ± 0.23
same,promoter activity interaction Z-score,[4]; [13],0.312 ± 0.14
same,promoter activity interaction Z-score,[4]; [14],0.174 ± 0.55
same,promoter activity interaction Z-score,[4]; [15],-0.0645 ± 0.73
same,promoter activity interaction Z-score,[4]; [16],-0.315 ± 0.028
same,promoter activity interaction Z-score,[4]; [17],0.1 ± 1.2
same,promoter activity interaction Z-score,[4]; [18],-0.777 ± 0.35
same,promoter activity interaction Z-score,[4]; [19],-0.438 ± 0.64
same,promoter activity interaction Z-score,[4]; [20],-0.167 ± 0.27
same,promoter activity interaction Z-score,[4]; [21],0.558 ± 0.36
same,promoter activity interaction Z-score,[4]; [22],0.106 ± 1
same,promoter activity interaction Z-score,[5]; [7],0.274 ± 0.098
same,promoter activity interaction Z-score,[5]; [8],-0.206 ± 0.075
same,promoter activity interaction Z-score,[5]; [9],0.0559 ± 0.11
same,promoter activity interaction Z-score,[5]; [10],-0.266 ± 0.045
same,promoter activity interaction Z-score,[5]; [11],0.0799 ± 0.065
same,promoter activity interaction Z-score,[5]; [12],-0.198 ± 0.084
same,promoter activity interaction Z-score,[5]; [13],0.0141 ± 0.1
same,promoter activity interaction Z-score,[5]; [14],-0.247 ± 0.054
same,promoter activity interaction Z-score,[5]; [15],-0.0463 ± 0.13
same,promoter activity interaction Z-score,[5]; [16],-0.321 ± 0.095
same,promoter activity interaction Z-score,[5]; [17],-0.185 ± 0.0079
same,promoter activity interaction Z-score,[5]; [18],-0.58 ± 0.1
same,promoter activity interaction Z-score,[5]; [19],-0.0782 ± 0.16
same,promoter activity interaction Z-score,[5]; [20],-0.3408 ± 0.003
same,promoter activity interaction Z-score,[5]; [21],-0.284 ± 0.044
same,promoter activity interaction Z-score,[5]; [22],-0.743 ± 0.29
same,promoter activity interaction Z-score,[6]; [7],0.184 ± 0.076
same,promoter activity interaction Z-score,[6]; [8],0.724 ± 1.1
same,promoter activity interaction Z-score,[6]; [9],0.231 ± 1.1
same,promoter activity interaction Z-score,[6]; [10],-0.0445 ± 0.42
same,promoter activity interaction Z-score,[6]; [11],-0.258 ± 0.085
same,promoter activity interaction Z-score,[6]; [12],0.509 ± 1.2
same,promoter activity interaction Z-score,[6]; [13],0.65 ± 0.86
same,promoter activity interaction Z-score,[6]; [14],-1.3 ± 0.73
same,promoter activity interaction Z-score,[6]; [15],0.153 ± 0.86
same,promoter activity interaction Z-score,[6]; [16],0.621 ± 0.97
same,promoter activity interaction Z-score,[6]; [17],0.0433 ± 0.14
same,promoter activity interaction Z-score,[6]; [18],-0.413 ± 0.29
same,promoter activity interaction Z-score,[6]; [19],-0.363 ± 0.23
same,promoter activity interaction Z-score,[6]; [20],0.0951 ± 0.92
same,promoter activity interaction Z-score,[6]; [21],0.261 ± 1.6
same,promoter activity interaction Z-score,[6]; [22],0.18 ± 0.34
